Growth data for 38 compounds are collected here from PubChem BioAssay (NCI).

This is part of a sample that, as a whole, favours compounds with a hit. Of some 83,000 tested, about 20% had one in any assay.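 The endpoint reported here, percent growth, reads 100 for growth as untreated, 0 for no net growth and -100 for all cells dead.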 Values without a mark were called inactive. Active and inactive are the calls of the source. Rule for the calls: active = growth percent below 10; inactive = the rest.

The first test concerns T-47D breast. Description: NCI-60 one-dose screen, 48 h (100 = growth as untreated, 0 = no growth, -100 = all killed). The conditions noted are these: 10 µM unless noted.
On to `CCN(CC)CCC(=O)c1cccc2ccccc12`, for which the growth was 85.1%.
The same measure, in the same setting: next, `COc1cc(C2C=C(C)N=C3SC=C(C)N32)cc(OC)c1OC` (stereo unspecified): 7.98% (active).
Regarding `O=C(CCCn1c2c(sc3ccccc32)c(=O)n2nnc(-c3ccccc3)c12)NCCc1cnc[nH]1`, the growth is -25.4% (active).
On the same count and under the same terms, next, `O=c1oc2cc(OS(=O)(=O)c3ccc(F)cc3)ccc2c2c1CCCCC2`: 30.3%; `C=C1C(=O)O[C@H]2[C@H]1CC/C(Cn1cc(-c3ccsc3)nn1)=C\CC[C@@]1(C)O[C@@H]21`: -62% (active); `Cc1cc(NC(=O)COC(=O)c2sc3cc(F)ccc3c2Cl)no1`: 102%.
Turning to `CNC(=O)c1cc(Oc2ccc3c(c2)sc2nc(-c4ccc(Cl)cc4)cn23)ccn1`, the growth was 79%.
Consider `O=C(NCCCN1CCN(CCCNC(=O)C2CCCCC2)CC1)C1CCCCC1`, for which the growth was 90%.
On to `COc1ccc(/C=C/C(=O)c2ccc(B(O)O)cc2)cc1O`, for which the growth is 79.2%.
Consider `NCCSC(c1ccccc1)(c1ccccc1)c1ccccc1`, for which the growth is 25.6%.
Regarding `COc1ccc(/C=C/C(=O)/C=C/c2cc3ccc(Cl)cc3[nH]c2=O)cc1`, the growth was 67.3%.
Same read-out and setting: the result for `CCn1cc(C2NC(=O)c3cc(F)ccc3N2)c2cccc(Cl)c21` (stereo unspecified) reads 58.3%; that for `O=C(O)c1cn(C2CC2)c2cc(N3CCN(S(=O)(=O)c4ccc(Cl)c(Cl)c4)CC3)c(F)cc2c1=O`, 16.3%; that for `O=C(Nc1ccc(F)cc1)c1cc([N+](=O)[O-])ccc1O`, 56%.
The same measure, in the same setting: the result for `O=C(Nc1ccc(I)cc1)c1cc([N+](=O)[O-])ccc1O` reads 29.9%; that for `CC(C)(C)OC(=O)N[C@@H](Cc1ccccc1)C(=O)N(Cc1ccccc1)C1(C(=O)NCc2ccccc2)CCN(Cc2ccccc2)CC1`, 38%; that for `C=C1C(=O)O[C@H]2[C@H]1CC/C(COC(=O)NCc1cc(OC)cc(OC)c1)=C\CC[C@@]1(C)O[C@@H]21`, -8.17% (active).
The same measure, in the same setting: the result for `O=C(CN1CCN(c2cc3c(cc2F)c(=O)c(C(=O)O)cn3C2CC2)CC1)Nc1ccc(C(=O)/C=C/c2ccccc2)cc1` reads 85.1%; that for `C=C1C(=O)O[C@H]2[C@H]1CC/C(COC(=O)NCCc1cccc(OC)c1)=C\CC[C@@]1(C)O[C@@H]21`, 20.4%.
As to `COc1ccc(/C(=N/O)c2cc(OC)c(OC)c(OC)c2)c(OC)c1N`, the growth is 27.2%.
Consider `Cc1cccc(NC(=O)c2sc3nc4c(cc3c2N)CCCC4)c1`, for which the growth was 53.5%.
Turning to `O=S(=O)(NCCNc1cc(-c2cn(-c3ccccc3)nc2-c2ccccc2)ccn1)c1ccc(F)cc1`, the growth is 50.5%.
The same measure, in the same setting: next, `COc1ccc(/C=C2\CCCC3=C2NC(C)=NC3c2ccc(OC)c(OC)c2)cc1OC` (stereo unspecified): 11.2%; `N#Cc1ccc(NC(=O)c2ccc3cccnc3c2O)cc1`: 27.3%; `Cc1sc(N=Nc2ccc(N(C)C)cc2)[n+]([O-])c1C`: 95.4%.
For `CCOC(=O)/C=C\C(=O)NC(N)=O`, the growth was 89.1%.
As for `CCSc1nnc(Nc2ccc(C(C)C)cc2)s1`, the growth was 78.7%.
Consider `Clc1ccc([I+]c2ccc(Cl)cc2Cl)c(Cl)c1`, for which the growth is -44.9% (active).
Still for that read-out and setting: the result for `CC(=O)n1cc([C@H]2CC[C@H](c3cn(C(C)=O)c4ccccc34)c3c2[nH]c2ccccc32)c2ccccc21` reads 50.8%; that for `O=c1c2cccc3c(Nc4ccc(F)cc4)ccc(c32)c2nc3ccccc3n12`, 23.4%; that for `Clc1nc(-c2cccnc2)nc2sc3c(c12)CCCCCC3`, 95.4%.
On the same count and under the same terms, next, `COc1cc(NC(=O)CCl)ccc(=O)c1`: 67.1%; `CCn1cc(C(=O)O)c(=O)c2cc(F)c(N3CCN(S(=O)(=O)c4ccc(OC)c(OC)c4)CC3)cc21`: 87.2%.
As to `CC(=O)C1CCC(C)=CC1=O` (stereo unspecified), the growth is 90.2%.
Regarding `O=C(O)c1ccc(-n2cc(CNc3ccc(C(F)(F)F)cc3)c(-c3ccccc3)n2)cc1`, the growth was 79.2%.
Consider `COc1cc(OC)c(C(=O)/C=C/c2ccc(C#N)cc2)c(OC)c1`, for which the growth was 18.5%.
Same read-out and setting: the result for `CCN(CC)CCCNc1nc(C)cc(Nc2ccc3nc(C)cc(N)c3c2)n1` reads 92.2%.
On the same count and under the same terms, next, `Cc1ccnc2nc(C(=O)OCC(=O)Nc3ccc(-c4ccccc4)cc3)nn12`: 111%.

For another test, the system named is BT-549 breast. The test is described as above. As to conditions: 10 µM unless noted.
Take `CCN(CC)CCC(=O)c1cccc2ccccc12`: the growth is 110%.
With `COc1cc(C2C=C(C)N=C3SC=C(C)N32)cc(OC)c1OC` (stereo unspecified), the growth is -49.9% (active).
In the case of `O=C(CCCn1c2c(sc3ccccc32)c(=O)n2nnc(-c3ccccc3)c12)NCCc1cnc[nH]1`, the growth is 72.2%.
On the same count and under the same terms, the result for `O=c1oc2cc(OS(=O)(=O)c3ccc(F)cc3)ccc2c2c1CCCCC2` reads 73.6%.
For the compound `C=C1C(=O)O[C@H]2[C@H]1CC/C(Cn1cc(-c3ccsc3)nn1)=C\CC[C@@]1(C)O[C@@H]21`, the growth was -56.3% (active).
Turning to `Cc1cc(NC(=O)COC(=O)c2sc3cc(F)ccc3c2Cl)no1`, the growth is 117%.
Turning to `CNC(=O)c1cc(Oc2ccc3c(c2)sc2nc(-c4ccc(Cl)cc4)cn23)ccn1`, the growth is 87.8%.
On the same count and under the same terms, next, `O=C(NCCCN1CCN(CCCNC(=O)C2CCCCC2)CC1)C1CCCCC1`: 96.4%; `COc1ccc(/C=C/C(=O)c2ccc(B(O)O)cc2)cc1O`: 64.8%; `NCCSC(c1ccccc1)(c1ccccc1)c1ccccc1`: 22.1%.
Same read-out and setting: next, `COc1ccc(/C=C/C(=O)/C=C/c2cc3ccc(Cl)cc3[nH]c2=O)cc1`: 75.6%; `CCn1cc(C2NC(=O)c3cc(F)ccc3N2)c2cccc(Cl)c21` (stereo unspecified): 26.9%.
With `O=C(O)c1cn(C2CC2)c2cc(N3CCN(S(=O)(=O)c4ccc(Cl)c(Cl)c4)CC3)c(F)cc2c1=O`, the growth was -4.65% (active).
The same measure, in the same setting: next, `O=C(Nc1ccc(F)cc1)c1cc([N+](=O)[O-])ccc1O`: 81.5%; `O=C(Nc1ccc(I)cc1)c1cc([N+](=O)[O-])ccc1O`: 34.3%.
For `CC(C)(C)OC(=O)N[C@@H](Cc1ccccc1)C(=O)N(Cc1ccccc1)C1(C(=O)NCc2ccccc2)CCN(Cc2ccccc2)CC1`, the growth was 71%.
`C=C1C(=O)O[C@H]2[C@H]1CC/C(COC(=O)NCc1cc(OC)cc(OC)c1)=C\CC[C@@]1(C)O[C@@H]21`: the growth is -5.77% (active).
Take `O=C(CN1CCN(c2cc3c(cc2F)c(=O)c(C(=O)O)cn3C2CC2)CC1)Nc1ccc(C(=O)/C=C/c2ccccc2)cc1`: the growth was 9.61% (active).
Regarding `C=C1C(=O)O[C@H]2[C@H]1CC/C(COC(=O)NCCc1cccc(OC)c1)=C\CC[C@@]1(C)O[C@@H]21`, the growth is 27.8%.
Same read-out and setting: the result for `COc1ccc(/C(=N/O)c2cc(OC)c(OC)c(OC)c2)c(OC)c1N` reads 36.2%; that for `Cc1cccc(NC(=O)c2sc3nc4c(cc3c2N)CCCC4)c1`, 50.8%; that for `O=S(=O)(NCCNc1cc(-c2cn(-c3ccccc3)nc2-c2ccccc2)ccn1)c1ccc(F)cc1`, 94.8%.
Still for that read-out and setting: the result for `COc1ccc(/C=C2\CCCC3=C2NC(C)=NC3c2ccc(OC)c(OC)c2)cc1OC` (stereo unspecified) reads -16.1% (active); that for `N#Cc1ccc(NC(=O)c2ccc3cccnc3c2O)cc1`, 27.7%.
Still for that read-out and setting: next, `Cc1sc(N=Nc2ccc(N(C)C)cc2)[n+]([O-])c1C`: 94.3%; `CCOC(=O)/C=C\C(=O)NC(N)=O`: 100%.
Turning to `CCSc1nnc(Nc2ccc(C(C)C)cc2)s1`, the growth is 103%.
Same read-out and setting: the result for `Clc1ccc([I+]c2ccc(Cl)cc2Cl)c(Cl)c1` reads 7.13% (active).
Same read-out and setting: the result for `CC(=O)n1cc([C@H]2CC[C@H](c3cn(C(C)=O)c4ccccc34)c3c2[nH]c2ccccc32)c2ccccc21` reads 95.2%; that for `O=c1c2cccc3c(Nc4ccc(F)cc4)ccc(c32)c2nc3ccccc3n12`, 87.5%.
The same measure, in the same setting: next, `Clc1nc(-c2cccnc2)nc2sc3c(c12)CCCCCC3`: 99.8%; `COc1cc(NC(=O)CCl)ccc(=O)c1`: 58.9%.
As for `CCn1cc(C(=O)O)c(=O)c2cc(F)c(N3CCN(S(=O)(=O)c4ccc(OC)c(OC)c4)CC3)cc21`, the growth is 105%.
The same measure, in the same setting: next, `CC(=O)C1CCC(C)=CC1=O` (stereo unspecified): 93.3%; `O=C(O)c1ccc(-n2cc(CNc3ccc(C(F)(F)F)cc3)c(-c3ccccc3)n2)cc1`: 99.1%; `COc1cc(OC)c(C(=O)/C=C/c2ccc(C#N)cc2)c(OC)c1`: -7.5% (active).
The same measure, in the same setting: the result for `CCN(CC)CCCNc1nc(C)cc(Nc2ccc3nc(C)cc(N)c3c2)n1` reads 84.9%; that for `Cc1ccnc2nc(C(=O)OCC(=O)Nc3ccc(-c4ccccc4)cc3)nn12`, 96.3%.
